Assay results reported in PubChem BioAssay (NCATS).
Results filed as inconclusive are left out. Calls of active or inactive are those of the source. Unless noted, calls follow the shape of the dose curve; as a rule, active = well fitted curve in the direction sought with a large enough effect; inconclusive = small, poorly fitted or top-dose-only effect, or another doubt; inactive = no such curve, though single readings can be large; an effect the other way counts as inactive or inconclusive.

Columns and labels:
[1] = qHTS to identify inhibitors of the type 1 interferon - major histocompatibility complex class I in skeletal muscle: primary screen against the NCATS Pharmaceutical Collection (AID 1347407);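 also: luminescence of HiBiT knocked into endogenous HLA-B as interferon-induced MHC class I level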
Procedure, shortened: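 HLA-B HiBiT myoblasts, dexamethasone-free growth medium + 4 ng/ml IFN-b; compounds pinned 1 h after seeding, […] from 46 uM; 24 h, 37 C, 5% CO2; lytic HiBiT detection, 10 min RT, luminescence.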

[2] = target: Protein phosphatase 1D (Homo sapiens) (UniProt O15297); assay: RapidFire Mass Spectrometry qHTS Assay for Modulators of WT P53-Induced Phosphatase 1 (WIP1) (AID 1347424); also: series mostly up to about 63 µM
Procedure, shortened: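 RapidFire MS readout of dephosphorylated VEPPL-S-QETFS product, with 1 uM isotope-labelled peptide standard. Reaction: 10 nM WIP1, 2 uM phosphopeptide substrate, 5 min, room temperature, after 1 h compound preincubation; stopped with 0.5% formic acid.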

[3] = target: Protein phosphatase 1D (Homo sapiens) (UniProt O15297); assay: Rhodamine-PBP qHTS Assay for Modulators of WT P53-Induced Phosphatase 1 (WIP1) (AID 1347425)
Procedure, shortened: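 The read-out is the change in Rhodamine-PBP fluorescence (f1 - f0, ex 525/em 598 nm) as Pi is released, read each minute for 11 min. Final reaction: 5 nM WIP1, 10 uM phosphopeptide VEPPL-pS-QETFS, 10 uM Rh-PBP, 50 mM Tris-HCl pH 7.5, 30 mM MgCl2. Compound was preincubated with enzyme for 1 hour at room temperature.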

[4] = Primary qHTS for inhibitors of La Crosse Virus (LACV) - induced cell death in SH-SY5Y cells (AID 1508616);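 also: top concentration of the series differs between compounds; higher means more rescue of cells from virus-induced death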
Procedure, shortened: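 Cytopathicity rescue screen: compounds pinned onto SH-SY5Y cells, which are then infected with LACV (MOI 0.01) and held 6 days at 37C. Percent activity is scaled between infected DMSO control and uninfected DMSO control.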

[5] = target: Calcium and integrin-binding protein 1 (Homo sapiens) (UniProt Q99828); assay: Primary qHTS for Identification of Calcium Integrin Binding Protein 1 (CIB1) Competitor (AID 1508620);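 also: GST tagged CIB1 binding a fluorescein labelled alphaIIb integrin peptide tracer; top concentration of the series differs between compounds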
Procedure, shortened: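 Fluorescence polarization competition: GST-tagged CIB1 (1 uM final) preincubated with compound 15 min at room temperature, then FITC-labelled alphaIIb peptide (100 nM final) added. After 15 min at room temperature, polarization read at Ex 480/Em 540.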

[6] = Primary qHTS for small molecule stabilizers of the endoplasmic reticulum resident proteome: Secreted ER Calcium Modulated Protein (SERCaMP) assay (AID 1508630)
Procedure, shortened: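 The SH-SY5Y reporter protocol was run at 3 concentrations up to 38.3 uM (primary) or 11 concentrations (follow-up): 16 h compound, 100 nM thapsigargin for 4 h, then extracellular luciferase luminescence.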

[7] = A High-Content qHTS Against Drug Library for the Identification of Small Molecules that Inhibit DYT1 Early Onset Primary Dystonia-Associated Cell Pathology (AID 1645839; calls by dose curve; also: series mostly up to about 46 µM)
Procedure, shortened: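 Cells were seeded and left for 24 h, then dosed with compound alongside tetracycline induction of mutant EGFP-TorsinA. They were incubated for 48 h, fixed in 4% paraformaldehyde, permeabilized and imaged for mislocalization (%pathology) and cell count.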

[8] = target: Cytochrome P450 2D6 (Homo sapiens) (UniProt P10635); assay: Cytochrome P450 family 2 subfamily D member 6 (CYP2D6) small molecule antagonists: luciferase biochemical (cell-free) qHTS assay (AID 1645840; active = well fitted curve in the direction sought with a large enough effect in the repeat runs; an effect the other way counts as inactive or inconclusive; also: series mostly up to about 57 µM; nearly all actives have a fitted effect of over 55% in size)
Procedure, shortened: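 P450-Glo CYP2D6 system: proluciferin substrate converted by enzyme to luciferin, read by luminescence proportional to activity. Enzyme-substrate mix with compound 10 min at room temperature, then NADPH regeneration 1 h before detection reagent.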

[9] = target: Cytochrome P450 3A4 (Homo sapiens) (UniProt P08684); assay: Cytochrome P450 family 3 subfamily A member 4 (CYP3A4) small molecule antagonists: luciferase qHTS assay (AID 1645841; active = well fitted curve in the direction sought with a large enough effect in the repeat runs; an effect the other way counts as inactive or inconclusive; also: nearly all actives have a fitted effect of over 45% in size)
Procedure, shortened: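 P450-Glo CYP3A4 enzyme with proluciferin substrate preincubated 10 min with compound at room temperature, then NADPH regeneration 1 h. Luciferin detection reagent added for 20 min; luminescence recorded. Ketoconazole positive control.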

[10] = target: Cytochrome P450 2C9 (Homo sapiens) (UniProt P11712); assay: Cytochrome P450 family 2 subfamily C member 9 (CYP2C9) small molecule antagonists: luciferase biochemical (cell-free) qHTS assay (AID 1645842; active = well fitted curve in the direction sought with a large enough effect in the repeat runs; an effect the other way counts as inactive or inconclusive; also: series mostly up to about 57 µM; nearly all actives have a fitted effect of over 55% in size)
Procedure, shortened: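 P450-Glo CYP2C9 system: proluciferin substrate with enzyme in mix containing 0.4% BSA, 10 min at room temperature, then NADPH regeneration solution added and incubated 1 h at 37C. Detection reagent stopped reaction; luminescence read after 20 min as RLU.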

[11] = Primary qHTS for inhibitors of nuclear receptor binding SET domain protein 2 (NSD2) in an isogenic RCH-ACV NSD2 p.E1099K mutant (9B) (AID 1645876); also: nearly all actives have a fitted effect of over 70% in size
[12] = Primary qHTS for inhibitors of nuclear receptor binding SET domain protein 2 (NSD2) in an RCH-ACV wild type WT cells (2C) (AID 1645877); also: nearly all actives have a fitted effect of over 70% in size
[13] = qHTS to identify inhibitors of the type 1 interferon - major histocompatibility complex class I in skeletal muscle: primary screen against the NCATS Mechanism Interrogation Plate v5.0 (MIPE) Libary (AID 1347411); also: nearly all actives have a fitted effect of over 65% in size
Procedure, shortened: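 HLA-B HiBit myoblasts, dexamethasone-free medium + 4 ng/ml IFN-b, 24 h compound, 11-pt 1:3 from 46 uM final. Readout: Nano-Glo HiBiT lytic luminescence after 10 min lysis, RT.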

Measured: Potency

Cytochrome P450 2C9 (Homo sapiens), sequence (P11712 whole entry, looked up): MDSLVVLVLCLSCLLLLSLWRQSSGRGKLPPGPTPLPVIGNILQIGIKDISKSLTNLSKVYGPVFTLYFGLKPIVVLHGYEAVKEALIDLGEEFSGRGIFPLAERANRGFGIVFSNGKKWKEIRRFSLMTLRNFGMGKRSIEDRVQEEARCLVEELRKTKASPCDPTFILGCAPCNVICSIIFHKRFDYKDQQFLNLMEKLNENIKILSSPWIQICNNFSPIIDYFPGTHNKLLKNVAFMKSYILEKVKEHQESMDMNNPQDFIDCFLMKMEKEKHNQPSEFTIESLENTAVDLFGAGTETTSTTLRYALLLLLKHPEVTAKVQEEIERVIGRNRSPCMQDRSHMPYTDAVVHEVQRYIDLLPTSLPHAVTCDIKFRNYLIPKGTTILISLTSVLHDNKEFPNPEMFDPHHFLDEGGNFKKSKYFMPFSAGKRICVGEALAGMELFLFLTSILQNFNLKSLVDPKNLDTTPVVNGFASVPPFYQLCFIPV
Calcium and integrin-binding protein 1 (Homo sapiens), sequence (Q99828 whole entry, looked up): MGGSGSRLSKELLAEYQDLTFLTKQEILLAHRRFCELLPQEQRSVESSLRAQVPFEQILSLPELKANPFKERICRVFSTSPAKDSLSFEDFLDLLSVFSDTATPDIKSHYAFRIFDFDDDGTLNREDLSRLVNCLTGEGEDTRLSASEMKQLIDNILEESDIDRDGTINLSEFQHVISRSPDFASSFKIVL
Cytochrome P450 2D6 (Homo sapiens), sequence (P10635 whole entry, looked up): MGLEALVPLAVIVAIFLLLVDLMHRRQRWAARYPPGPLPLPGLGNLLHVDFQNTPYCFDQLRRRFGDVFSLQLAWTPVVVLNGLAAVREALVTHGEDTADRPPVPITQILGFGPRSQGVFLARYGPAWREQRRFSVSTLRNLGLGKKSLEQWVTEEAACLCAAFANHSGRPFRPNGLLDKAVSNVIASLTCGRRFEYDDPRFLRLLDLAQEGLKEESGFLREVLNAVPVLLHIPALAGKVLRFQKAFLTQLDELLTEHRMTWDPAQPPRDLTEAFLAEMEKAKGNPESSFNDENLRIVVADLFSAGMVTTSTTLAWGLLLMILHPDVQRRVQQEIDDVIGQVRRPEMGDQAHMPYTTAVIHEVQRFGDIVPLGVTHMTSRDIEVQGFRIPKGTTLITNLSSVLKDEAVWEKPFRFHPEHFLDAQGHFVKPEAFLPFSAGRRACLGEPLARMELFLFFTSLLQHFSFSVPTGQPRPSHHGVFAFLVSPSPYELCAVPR
Protein phosphatase 1D (Homo sapiens), sequence (O15297 whole entry, looked up): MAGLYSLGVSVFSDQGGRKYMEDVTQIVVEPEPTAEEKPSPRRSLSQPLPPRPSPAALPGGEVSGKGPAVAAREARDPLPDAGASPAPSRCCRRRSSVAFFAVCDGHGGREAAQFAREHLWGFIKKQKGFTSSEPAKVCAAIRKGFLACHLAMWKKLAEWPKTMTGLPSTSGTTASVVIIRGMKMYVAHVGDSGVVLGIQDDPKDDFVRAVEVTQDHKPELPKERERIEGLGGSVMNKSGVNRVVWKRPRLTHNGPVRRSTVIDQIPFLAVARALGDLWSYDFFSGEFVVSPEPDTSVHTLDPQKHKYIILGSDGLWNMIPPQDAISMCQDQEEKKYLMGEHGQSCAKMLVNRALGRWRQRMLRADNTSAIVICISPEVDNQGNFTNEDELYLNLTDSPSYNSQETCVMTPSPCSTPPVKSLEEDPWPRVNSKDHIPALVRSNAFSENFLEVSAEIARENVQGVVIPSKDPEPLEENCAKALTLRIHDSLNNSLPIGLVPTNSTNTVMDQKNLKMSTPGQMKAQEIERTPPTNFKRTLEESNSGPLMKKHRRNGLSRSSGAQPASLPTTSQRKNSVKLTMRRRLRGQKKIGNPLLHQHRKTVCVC
Cytochrome P450 3A4 (Homo sapiens), sequence (P08684 whole entry, looked up): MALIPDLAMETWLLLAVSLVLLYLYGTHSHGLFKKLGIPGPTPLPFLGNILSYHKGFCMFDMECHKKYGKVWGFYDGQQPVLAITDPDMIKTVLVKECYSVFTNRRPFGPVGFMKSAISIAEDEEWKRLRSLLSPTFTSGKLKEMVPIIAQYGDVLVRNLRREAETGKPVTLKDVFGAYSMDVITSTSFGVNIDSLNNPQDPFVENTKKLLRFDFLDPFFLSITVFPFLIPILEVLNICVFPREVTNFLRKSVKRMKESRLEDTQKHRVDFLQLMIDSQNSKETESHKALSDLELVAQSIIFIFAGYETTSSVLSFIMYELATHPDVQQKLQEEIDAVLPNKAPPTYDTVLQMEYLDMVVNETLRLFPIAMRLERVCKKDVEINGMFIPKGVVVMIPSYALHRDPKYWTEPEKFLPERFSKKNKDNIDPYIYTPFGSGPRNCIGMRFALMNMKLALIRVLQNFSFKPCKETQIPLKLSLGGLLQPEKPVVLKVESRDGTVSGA

NC(N)=NS(=O)(=O)c1ccc(N)cc1
not listed: [13]
inactive: all other assays above

CN(C(=O)c1c(O)c2ccccc2n(C)c1=O)c1ccccc1
not listed: [6] | [9] | [12]
inactive: all other assays above

C[C@H]1COc2c(C3(N)CC3)c(F)cc3c(=O)c(C(=O)O)cn1c23
not listed: [9] | [13]
inactive: all other assays above

O[C@@H]1CO[C@H]2[C@@H]1OC[C@@H]2O
not listed: [9] | [12] | [13]
inactive: all other assays above

C[C@@H](c1ncncc1F)C(O)(Cn1cncn1)c1ccc(F)cc1F (some centres not stated)
not listed: [9] | [10] | [11] | [12] | [13]
inactive: all other assays above

CC(=O)N(CC(O)CN(C(C)=O)c1c(I)c(C(=O)NCC(O)CO)c(I)c(C(=O)NCC(O)CO)c1I)c1c(I)c(C(=O)NCC(O)CO)c(I)c(C(=O)NCC(O)CO)c1I (configuration not stated)
not listed: [12] | [13]
inactive: all other assays above
